Experimental data published in the supplement of paper PMC9177965.

Experiments:
[1] = tested on: HT29 RNF43 G659fs (RNF43 659mut, CRISPR-edited); assay: cell viability activity relative to DMSO (negative = inhibition); higher = more viable cells (less growth inhibition); settings: 5 µM; 96 h
Protocol: (§1)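 Broad Repurposing Library primary screen at a single dose of 5 uM. HT29 sg-Ctrl and HT29 RNF43 G659fs CRISPR-edited isogenic cells were seeded at 2500 cells/well in 384-well plates in duplicate and treated for 96 h. Viability was read by CellTiter-Glo and reported as % activity relative to DMSO, with MG132 as the positive control (negative = growth inhibition).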

[2] = tested on: HT29 sg-Ctrl (RNF43 wildtype); assay: as above; settings: 5 µM; 96 h
Protocol: as §1

Compound | cell viability activity [1] | cell viability activity [2]
CCOc1cc2ncc(C#N)c(Nc3ccc(OCc4ccccn4)c(Cl)c3)c2cc1NC(=O)/C=C/CN(C)C | -50.3% | -30.9%
C=CCn1c(=O)c2cnc(Nc3ccc(N4CCN(C)CC4)cc3)nc2n1-c1cccc(C(C)(C)O)n1 | -74.4% | -81%
COc1ccc(F)c(F)c1C(=O)c1cnc(NC2CCN(S(C)(=O)=O)CC2)nc1N | -69% | -65.9%
O=C(/C=C\n1cnc(-c2cc(C(F)(F)F)cc(C(F)(F)F)c2)n1)NNc1cnccn1 | -73.9% | -69.8%
COc1cccc(-c2cc(F)ccc2[C@H]2Cc3nc(N)nc(C)c3C(=O)N2)n1 | -82.4% | -81.1%
COc1cc2c(Oc3ccc(NC(=O)C4(C(=O)Nc5ccc(F)cc5)CC4)cc3F)ccnc2cc1OCCCN1CCOCC1 | -92.2% | -37.8%
Cc1cc(OCc2nnc(SC3CCCC3)n2-c2cccnc2)ccc1-c1ccc(S(C)(=O)=O)cc1 | -86.4% | -74.8%
Nc1ccccc1NC(=O)c1ccc(CNc2nccc(-c3cccnc3)n2)cc1 | -87.7% | -77%
Cc1cc(Nc2ncc(Cl)c(Nc3ccccc3S(=O)(=O)C(C)C)n2)c(OC(C)C)cc1C1CCNCC1 | -97.2% | -95%
O=C1[C@H](Cc2ccc(O)cc2)N2C(=O)CCN(C(=O)NCc3ccccc3)[C@H]2CN1Cc1cccc2ccccc12 | -58.4% | -41.8%
Nc1nc(Nc2ccc(S(N)(=O)=O)cc2)nn1C(=O)c1c(F)cccc1F | -23.1% | -26.5%
CN1CCc2c(c3ccccc3n2Cc2ccccc2)C1 | -59.2% | -56.9%
c1ccc2c(-c3cnn4cc(-c5ccc(N6CCNCC6)cc5)cnc34)ccnc2c1 | -95.2% | -95.7%
